These results are taken from PubChem BioAssay (EPA / NIEHS).

A word on the AC50: it is the concentration giving half of the maximal activity seen.

The structures appear in SMILES notation. Records with an inconclusive call do not appear. The source made the active and inactive calls. Rule for the calls, unless noted: active = hit-call score of the fitted dose curve at least 0.9, where 1 is the maximum; inactive = score below 0.9.

Read-out in assay [1]: Pyruvate Dehydrogenase Kinase 4 (PDK4), PDK4 (gene 5166)
In words: LTEA_HepaRG_PDK4: Life Technologies and Expression Analysis (LTEA) Assay for Pyruvate Dehydrogenase Kinase 4 (PDK4) using HepaRG (AID 2283525). The conditions noted are these: mRNA level, 48 h; actives raise or lower the signal. The method in brief: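 HepaRG (human liver line), 48 h chemical exposure, 8-pt half-log CRC top 100 uM, 0.5% DMSO vehicle, duplicates. Readout: TaqMan qRT-PCR of PDK4 mRNA, housekeeping-normalized; gain/loss fit relative to DMSO baseline.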

Read-out in assay [2]: NAD(P)H dehydrogenase [quinone] 1 (NQO1), NQO1 (gene 1728)
The assay is described as follows: LTEA_HepaRG_NQO1: Life Technologies and Expression Analysis (LTEA) Assay for NAD(P)H dehydrogenase [quinone] 1 (NQO1) using HepaRG (AID 2283526). The settings on record: mRNA level, 48 h; actives raise or lower the signal. The gist of the method:
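In this assay, gene expression is read by qRT-PCR after 48 h exposure of HepaRG cells to eight concentrations (max 100 uM, half-log) in 0.5% DMSO. Each chemical runs in duplicate, and activity is scored relative to vehicle.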

Read-out in assay [3]: Nuclear factor erythroid 2-related factor 2 (Homo sapiens) (UniProt Q16236)
In words: LTEA_HepaRG_NFE2L2: Life Technologies and Expression Analysis (LTEA) Assay for Nuclear factor erythroid 2-related factor 2 (NFE2L2) Transcription Factor using HepaRG (AID 2283527).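 For outcome: TaqMan qRT-PCR transcript level normalised to ACTB GAPDH and POLR2A housekeeping genes.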 The conditions noted are these: mRNA level, 48 h; actives raise or lower the signal. The method in brief: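 HepaRG, 48 h dosing, 8-pt half-log series from 100 uM in 0.5% DMSO, duplicates. Read-out: NFE2L2 mRNA by qRT-PCR (ACTB/GAPDH/POLR2A normalization). Bidirectional curve fit vs DMSO baseline.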

Read-out in assay [4]: succinate dehydrogenase complex iron sulfur subunit B (SDHB), SDHB (gene 6390)
The assay is described as follows: LTEA_HepaRG_SDHB: Life Technologies and Expression Analysis (LTEA) Assay for succinate dehydrogenase complex iron sulfur subunit B (SDHB) using HepaRG (AID 2283528). The settings on record: mRNA level, 48 h; actives raise or lower the signal. The gist of the method: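 HepaRG cells (~100,000/well, plated 48 h) exposed in duplicate for 48 h in serum-free induction medium to 8-point half-log series from 100 uM in 0.5% DMSO; mRNA by qRT-PCR normalised to ACTB, GAPDH, POLR2A; bidirectional fit versus DMSO.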

Read-out in assay [5]: Signal transducer and activator of transcription 3 (Homo sapiens) (UniProt P40763)
The assay is described as follows: LTEA_HepaRG_STAT3: Life Technologies and Expression Analysis (LTEA) Assay for Signal transducer and activator of transcription (STAT3) using HepaRG (AID 2283529). The conditions noted are these: mRNA level, 48 h; actives raise or lower the signal. The method in brief:
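HepaRG, 48 h exposure, 8-pt half-log series (top 100 uM), 0.5% DMSO vehicle, duplicates. Readout: STAT3 transcript by Fluidigm qRT-PCR, housekeeping-normalized; bidirectional fit vs DMSO baseline.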

Read-out in assay [6]: solute carrier (SLCO1B1), SLCO1B1 (gene 10599)
In words: LTEA_HepaRG_SLCO1B1: Life Technologies and Expression Analysis (LTEA) Assay for solute carrier (SLCO1B1) using HepaRG (AID 2283530). The settings on record: mRNA level, 48 h; actives raise or lower the signal. The method in brief: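 HepaRG, serum-free induction medium, 48 h dosing, 8-pt half-log from 100 uM, 0.5% DMSO vehicle, duplicates. Readout: SLCO1B1 mRNA, qRT-PCR, ACTB/GAPDH/POLR2A normalization; up or down fit vs DMSO.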

Read-out in assay [7]: sulfotransferase 2A1 (SULT2A1), SULT2A1 (gene 6822)
The assay is described as follows: LTEA_HepaRG_SULT2A1: Life Technologies and Expression Analysis (LTEA) Assay for sulfotransferase 2A1 (SULT2A1) using HepaRG (AID 2283531). The settings on record: mRNA level, 48 h; actives raise or lower the signal. The gist of the method:
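Transcript levels of SULT2A1, quantified by qRT-PCR and normalized to three housekeeping genes, serve as the readout. Human HepaRG cultures receive test chemicals for 48 h at up to 100 uM in half-log steps, with 0.5% DMSO vehicle.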

Read-out in assay [8]: Transforming Growth Factor (TGFA), TGFA (gene 7039)
The assay is described as follows: LTEA_HepaRG_TGFA: Life Technologies and Expression Analysis (LTEA) Assay for Transforming Growth Factor (TGFA) using HepaRG (AID 2283532). The conditions noted are these: mRNA level, 48 h; actives raise or lower the signal. The gist of the method: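 qRT-PCR read-out of TGFA transcript, normalized to three housekeeping genes, fitted bidirectionally against 0.5% DMSO baseline. Human HepaRG cultures received chemicals for 48 h at eight half-log concentrations, top 100 uM.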

Read-out in assay [9]: Transforming Growth Factor (TGFB1), TGFB1 (gene 7040)
In words: LTEA_HepaRG_TGFB1: Life Technologies and Expression Analysis (LTEA) Assay for Transforming Growth Factor (TGFB1) Transporter using HepaRG (AID 2283533). The settings on record: mRNA level, 48 h; actives raise or lower the signal. The gist of the method:
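HepaRG, 48 h post-plating, switched to serum-free induction medium; chemicals 100 uM top, half-log, 8 pts, 0.5% DMSO, dup; 48 h exposure; RNA → Fluidigm TaqMan qRT-PCR; norm ACTB/GAPDH/POLR2A; bidirectional fit vs DMSO.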

Read-out in another assay: TIMP1, TIMP1 (gene 7076)
The assay is described as follows: LTEA_HepaRG_TIMP1: Life Technologies and Expression Analysis (LTEA) Assay for TIMP1 using HepaRG (AID 2283534). The conditions noted are these: mRNA level, 48 h; actives raise or lower the signal. The method in brief: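 Readout is TIMP1 mRNA level measured by qRT-PCR and normalized to three housekeeping genes. Human HepaRG cells were treated for 48 h in duplicate at eight concentrations up to 100 uM (0.5% DMSO); gain or loss fitted against DMSO.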

Read-out in assay [10]: Tumor necrosis factor receptor 1 (TNFRSF1A), TNFRSF1A (gene 7132)
The assay is described as follows: LTEA_HepaRG_TNFRSF1A: Life Technologies and Expression Analysis (LTEA) Assay for Tumor necrosis factor receptor 1 (TNFRSF1A) using HepaRG (AID 2283535). The conditions noted are these: mRNA level, 48 h; actives raise or lower the signal. The gist of the method:
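Read-out is TNFRSF1A transcript level by TaqMan qRT-PCR, normalized to three housekeeping genes, scored as gain or loss of signal versus 0.5% DMSO. Human HepaRG cells received test chemicals for 48 h at up to 100 uM (half-log series).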

Read-out in assay [11]: Thyroid Hormone Responsive (THRSP), THRSP (gene 7069)
The assay is described as follows: LTEA_HepaRG_THRSP: Life Technologies and Expression Analysis (LTEA) Assay for Thyroid Hormone Responsive (THRSP) using HepaRG (AID 2283536). The conditions noted are these: mRNA level, 48 h; actives raise or lower the signal. The method in brief: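 qRT-PCR read-out (Fluidigm TaqMan), housekeeping-normalized (ACTB/GAPDH/POLR2A). HepaRG, 48 h chemical exposure, 8-pt half-log series from 100 uM in 0.5% DMSO, duplicates. Bidirectional curve fit vs 0.5% DMSO baseline.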

Read-out in assay [12]: Cellular tumor antigen p53 (Homo sapiens) (UniProt P04637)
The assay is described as follows: LTEA_HepaRG_TP53: Life Technologies and Expression Analysis (LTEA) Assay for Tumor Protein P53 (TP53) using HepaRG (AID 2283537). The conditions noted are these: mRNA level, 48 h; actives raise or lower the signal. The method in brief:
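Differentiated HepaRG cells in serum-free induction medium exposed 48 h in duplicate to 8 half-log concentrations, top 100 uM, 0.5% DMSO. TP53 mRNA by TaqMan qRT-PCR (Fluidigm), normalized to ACTB, GAPDH, POLR2A; fitted bidirectionally versus DMSO.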

Read-out in assay [13]: UDP glucuronosyltransferase (UGT1A1), UGT1A1 (gene 54658)
The assay is described as follows: LTEA_HepaRG_UGT1A1: Life Technologies and Expression Analysis (LTEA) Assay for UDP glucuronosyltransferase (UGT1A1) using HepaRG (AID 2283538). The settings on record: mRNA level, 48 h; actives raise or lower the signal. The gist of the method: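 mRNA induction or loss of UGT1A1, by TaqMan qRT-PCR, in duplicate HepaRG wells after 48 h exposure to half-log dilutions topping at 100 uM; DMSO (0.5%) served as baseline.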

Read-out in assay [14]: UDP glucuronosyltransferase (UGT1A6), UGT1A6 (gene 54578)
In words: LTEA_HepaRG_UGT1A6: Life Technologies and Expression Analysis (LTEA) Assay for UDP glucuronosyltransferase (UGT1A6) using HepaRG (AID 2283539). The conditions noted are these: mRNA level, 48 h; actives raise or lower the signal. The gist of the method: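 HepaRG, 48 h post-plating switch to serum-free induction medium; chemical 48 h, 100 uM top, half-log x8, duplicate, 0.5% DMSO. Phenobarbital 1mM induction control. UGT1A6 mRNA by TaqMan qRT-PCR; gain/loss fit vs DMSO.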

Read-out in assay [15]: X-box binding protein 1 (XBP1), XBP1 (gene 7494)
In words: LTEA_HepaRG_XBP1: Life Technologies and Expression Analysis (LTEA) Assay for X-box binding protein 1 (XBP1) using HepaRG (AID 2283540). The conditions noted are these: mRNA level, 48 h; actives raise or lower the signal. The method in brief: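 Transcript levels of XBP1, measured by qRT-PCR and normalised to three housekeeping genes, were fitted bidirectionally relative to 0.5% DMSO controls. Human HepaRG cells received eight-point half-log dilutions from 100 uM for 48 h.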

Assay [16] can be described thus: LTEA_HepaRG_LDH_cytotoxicity: Cytotoxicity Assessment in the Life Technologies and Expression Analysis (LTEA) Assay (AID 2283563; active = hit-call score of the fitted dose curve at least 0.9, where 1 is the maximum;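 for AC50: LDH activity released into spent culture medium as a marker of cell death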). The method in brief: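 Cells were thawed and plated for 48 h. Medium was then replaced with serum-free induction medium. Chemicals (8 half-log points, maximum 100 uM, 0.5% DMSO) were added in duplicate for 48 h, after which spent medium was assayed for LDH.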

A short description of assay [17]: ATG_XTT_Cytotoxicity: Cytotoxicity Assessment in the Attagene TRANS-FACTORIAL HepG2 Assay (AID 2283584; active = hit-call score of the fitted dose curve at least 0.9, where 1 is the maximum). The method in brief:
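Cells: human HepG2, transiently transfected with MRTU reporter constructs. Exposure 24 h. Readout: XTT, cell number. Baseline/neg ctrl DMSO; loss-of-signal scored.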

Assay [18] in a line: TOX21_p53_BLA_p2_viability: Viability Assessment in the Tox21 HCT-116 p53 Agonism Beta-lactamase Assay, Phase 2 (AID 2283591; active = hit-call score of the fitted dose curve at least 0.9, where 1 is the maximum;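 note: compound exposure lasted 16 h at 37 °C; actives lower the ATP signal meaning cytotoxicity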). The gist of the method: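 HCT116 p53-bla cells, 4000/well, dosed after 5 h plating (217-fold dilution of DMSO stocks) and incubated 16 h at 37C. Viability taken as cellular ATP by CellTiter-Glo luminescence after 30 min RT; signal loss marks cytotoxicity.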

Assay [19] deals with Cellular tumor antigen p53 (Homo sapiens) (UniProt P04637). The assay is described as follows: TOX21_p53_BLA_p2_ratio: Tox21 HCT-116 p53 Agonism Beta-lactamase Assay, Ratio, Phase 2 (AID 2283592; active = hit-call score of the fitted dose curve at least 0.9, where 1 is the maximum). The method in brief:
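Plated HCT116 p53-bla cells (4000/well) received compound after 5 h, then 16 h at 37C/5% CO2. CCF4-AM added, 2 h RT. Ratio of 460 to 530 nm emission taken as the p53 reporter signal.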

Signal transducer and activator of transcription 3 (Homo sapiens), sequence (P40763 whole entry, looked up): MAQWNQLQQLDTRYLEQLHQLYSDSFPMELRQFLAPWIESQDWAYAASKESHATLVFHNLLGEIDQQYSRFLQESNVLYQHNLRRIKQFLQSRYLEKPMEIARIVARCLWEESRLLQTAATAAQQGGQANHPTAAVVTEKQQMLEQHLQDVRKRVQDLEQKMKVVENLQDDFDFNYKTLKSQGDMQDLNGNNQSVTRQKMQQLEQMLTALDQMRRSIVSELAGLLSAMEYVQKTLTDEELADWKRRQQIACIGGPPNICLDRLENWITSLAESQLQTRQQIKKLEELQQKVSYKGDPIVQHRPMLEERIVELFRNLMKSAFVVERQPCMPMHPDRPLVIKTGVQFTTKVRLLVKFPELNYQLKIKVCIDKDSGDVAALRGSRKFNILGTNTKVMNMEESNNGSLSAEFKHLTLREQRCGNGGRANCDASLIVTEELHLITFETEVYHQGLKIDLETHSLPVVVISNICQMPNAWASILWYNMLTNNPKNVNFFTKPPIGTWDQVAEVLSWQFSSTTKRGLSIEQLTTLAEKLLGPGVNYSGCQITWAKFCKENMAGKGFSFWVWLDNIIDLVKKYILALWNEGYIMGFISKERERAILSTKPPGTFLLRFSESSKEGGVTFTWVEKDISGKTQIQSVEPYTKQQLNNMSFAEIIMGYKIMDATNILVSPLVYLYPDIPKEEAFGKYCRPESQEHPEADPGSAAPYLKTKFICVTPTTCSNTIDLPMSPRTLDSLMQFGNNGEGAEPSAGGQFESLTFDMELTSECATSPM
Cellular tumor antigen p53 (Homo sapiens), sequence (P04637 whole entry, looked up): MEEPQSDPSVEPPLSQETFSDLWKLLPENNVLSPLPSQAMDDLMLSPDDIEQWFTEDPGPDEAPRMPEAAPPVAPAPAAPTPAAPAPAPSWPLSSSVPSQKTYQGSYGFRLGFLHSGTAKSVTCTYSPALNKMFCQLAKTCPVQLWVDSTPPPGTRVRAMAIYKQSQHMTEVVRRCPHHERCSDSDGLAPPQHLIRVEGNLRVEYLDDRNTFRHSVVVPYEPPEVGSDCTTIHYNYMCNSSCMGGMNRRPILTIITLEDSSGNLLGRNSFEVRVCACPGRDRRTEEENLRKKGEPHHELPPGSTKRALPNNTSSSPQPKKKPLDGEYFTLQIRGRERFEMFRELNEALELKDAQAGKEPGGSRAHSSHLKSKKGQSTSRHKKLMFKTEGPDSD
Nuclear factor erythroid 2-related factor 2 (Homo sapiens), sequence (Q16236 whole entry, looked up): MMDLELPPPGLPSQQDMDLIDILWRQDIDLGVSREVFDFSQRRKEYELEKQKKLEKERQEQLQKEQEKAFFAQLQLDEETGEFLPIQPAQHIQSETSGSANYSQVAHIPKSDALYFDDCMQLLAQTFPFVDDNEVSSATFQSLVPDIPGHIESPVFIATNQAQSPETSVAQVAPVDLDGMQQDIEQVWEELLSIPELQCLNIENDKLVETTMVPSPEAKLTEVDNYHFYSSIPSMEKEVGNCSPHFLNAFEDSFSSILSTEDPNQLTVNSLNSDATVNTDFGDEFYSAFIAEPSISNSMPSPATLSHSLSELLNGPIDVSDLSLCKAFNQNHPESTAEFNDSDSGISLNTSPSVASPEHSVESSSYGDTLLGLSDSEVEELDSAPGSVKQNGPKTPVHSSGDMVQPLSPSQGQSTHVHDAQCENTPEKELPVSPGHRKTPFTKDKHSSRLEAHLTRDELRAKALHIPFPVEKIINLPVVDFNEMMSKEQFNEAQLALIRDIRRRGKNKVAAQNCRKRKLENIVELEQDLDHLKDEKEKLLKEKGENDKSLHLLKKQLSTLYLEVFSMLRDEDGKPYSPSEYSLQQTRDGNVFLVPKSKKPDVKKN

With `CCOC(=O)CC(O)(CC(=O)OCC)C(=O)OCC`, the outcome in [1], in [2], in assay [3], in assay [4], in assay [5] and in assay [6] was inactive. Moreover, the outcome is “inactive” in [7]; “inactive” in [8]; “inactive” in assay [9]; “inactive” with TIMP1, TIMP1 (gene 7076); “inactive” in assay [10]; “inactive” in assay [11]. For the same compound, the compound was classed as inactive in assay [12], in assay [13], in [14], in assay [15], in assay [16] and in assay [17]. Further, the outcome in assay [18] and in assay [19] was inactive.

On to `CC[C@H](C)[C@@H](C(=O)O)n1sc2ccccc2c1=O`, for which the call in assay [1], in assay [2], in [3], in [4], in assay [5] and in assay [6] was inactive. Further, the outcome is “inactive” in assay [7]; “inactive” in [8]; “inactive” in assay [9]; “inactive” with TIMP1, TIMP1 (gene 7076); “inactive” in [10]; “inactive” in assay [11]. In addition, the compound was called inactive in assay [12], in assay [13], in assay [14], in assay [15], in assay [16] and in assay [19].

For `Cc1oc(-c2ccccc2)nc1CCOc1ccc(C[C@H](Nc2ccccc2C(=O)c2ccccc2)C(=O)O)cc1`, the half-maximal activity concentration (AC50) in [1] is 0.338 µM (active); in assay [2] it was 29.6 µM (active); in assay [3], 11.9 µM (active); in assay [4] it was 26.1 µM (active); in [5], 21.2 µM (active); in [6], 23.4 µM (active). For the same compound, the AC50 in [7] was 23.4 µM (active); in assay [8], 0.0617 µM (active); in assay [9], 31.3 µM (active); in assay [10] it was 26.7 µM (active); in assay [11], 24 µM (active); in assay [12] it was 86.1 µM (active). In addition, the half-maximal activity concentration (AC50) in assay [13] was 23.1 µM (active); in [14], 16.8 µM (active); in assay [16], 28.7 µM (active); in assay [18], 7.33 µM (active); in [19], 72.3 µM (active). Also, the outcome in the assay with TIMP1, TIMP1 (gene 7076) was “inactive”; in assay [15], “inactive”; in assay [17], “inactive”.
